IL-1B inflam inh = inhibitors of inflammasome signaling (IL-1 beta secretion); activity change, % at 57.5 µM; THP-1 LPS/ATP IL-1B secretion, AlphaLISA, 16 h; hits give low values; AID 743279; 4.7% of 360,000 active; in the data active = activity change below about -50%; inconclusive = mostly about -30% to -49%
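THP-1 cells pretreated 1 hr with compounds (up to 57.5 uM final), then stimulated with LPS (250 ng/mL final) plus ATP (1.25 mM final); secreted IL-1B measured by AlphaLISA after 16 hr, decreased signal indicating inhibition.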
TDP1 cell noCPT = qHTS for Inhibitors of human tyrosyl-DNA phosphodiesterase 1 (TDP1): qHTS in cells in absence of CPT. DT40 Tdp1-/- hTDP1 cells, no CPT, ATP luminescence, 48 h. Potency, µM (titrated, usually from 46.2 µM), for inactives: at the top dose activity change, negative = growth inhibition, most hits filed as inhibitors. 15% of 420,000 active. AID 686978, 2013; also: potency is read from the fitted curve at half-maximal effect; nearly all actives have a fitted effect of over 55% in size
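Seeded 400 DT40-hTDP1 cells/well (vehicle DMSO, no 20 nM CPT); pinned compounds; ≥48 hr at 37 °C; CellTiter-Glo luminescence as viability measure.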
HT1080NT lethal = kills 2HG-producing HT-1080-NT fibrosarcoma cells; Potency, µM (titrated, usually from 46.1 µM), for the others: top-dose activity, negative = less viability, hits mostly cytotoxic; AID 686970; HT-1080-NT fibrosarcoma viability, CellTiter-Glo ATP luminescence, 48 h; 1.6% of 360,000 active;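 also: NT is the 2HG producing partner of a matched IDH1 knockdown line; potency is read from the fitted curve at half-maximal effect; 0% = DMSO-treated cells and -100% = media-only wells without cells; nearly all actives have a fitted effect of over 55% in size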
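Viability by CellTiter-Glo luminescence after 48 h compound exposure at 37C of HT-1080-NT cells (750/well, RPMI, 5% FBS). % activity scaled between DMSO wells and medium-only wells, then curve-fitted and categorized by curve class.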
HT1080 IDH1KD tx = kills HT-1080 cells with IDH1 knockdown | HT-1080 IDH1 knockdown viability, ATP luminescence, 48 h | Potency, µM (top dose mostly 46.1 µM), for inactives: at the top dose activity, negative = toxicity, most hits filed as cytotoxic | 2% of 360,000 active | AID 686971;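 also: potency is read from the fitted curve at half-maximal effect; 0% = DMSO wells and -100% = cell-free medium wells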
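% activity derives from luminescence (CellTiter-Glo), normalised to DMSO and no-cell wells. HT-1080-IDH1KD cells, 750/well, had 48 h compound exposure at 37 °C.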
DT40 TDP1 CPT = growth inhibition of DT40 Tdp1-/-;hTDP1 cells with camptothecin (screen for TDP1 inhibitors); chicken DT40 Tdp1-/-;hTDP1 cells + 20 nM CPT, ATP luminescence, 48 h; Potency, µM (top dose mostly 46.2 µM), inactives show at the highest dose activity change, negative = growth inhibition, most hits filed as inhibitors; 12% of 420,000 active; AID 686979; also: potency is read from the fitted curve at half-maximal effect; nearly all actives have a fitted effect of over 55% in size
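Cell growth measured by CellTiter-Glo luminescence after a minimum 48 h, 37 C compound exposure with 20 nM CPT in Tdp1-knockout DT40 cells stably expressing hTDP1, seeded 400/well; qHTS titration format.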
* = called active by the depositor. Rows were chosen to be rich in hits. Some 19% of all compounds tested hit in one or more screens of this group. Unless noted, calls follow the shape of the dose curve; as a rule, active = well fitted curve in the direction sought with a large enough effect; inconclusive = small, poorly fitted or top-dose-only effect, or another doubt; inactive = no such curve, though single readings can be large; an effect the other way counts as inactive or inconclusive. Unless noted, % is scaled to controls: 0 for no effect and ±100 for the full control effect.

Results for O=C1C=CC(=O)N1c1ccc(-c2nc3ccccc3o2)cc1 ?
IL-1B inflam inh: -22; TDP1 cell noCPT: 1.6µM*; HT1080NT lethal: 18%; HT1080 IDH1KD tx: inconclusive; DT40 TDP1 CPT: 1.8µM*

How did Cn1cc(-c2cc3n(n2)CCC(=O)N3CCCC(=O)Nc2ccccc2F)c2ccccc21 do in these assays?
TDP1 cell noCPT: 23µM*; DT40 TDP1 CPT: inconclusive

Results for C/C(Cl)=C/Cn1c(=O)c2c(nc(Br)n2Cc2ccccc2)n(C)c1=O ?
IL-1B inflam inh: -10; TDP1 cell noCPT: 21µM*; HT1080NT lethal: 3%; HT1080 IDH1KD tx: -2%; DT40 TDP1 CPT: inconclusive

Results for CN1CCN2c3ncccc3Cc3ccccc3C2C1 (stereo not given) ?
IL-1B inflam inh: -25; TDP1 cell noCPT: 11%; HT1080NT lethal: 15%; HT1080 IDH1KD tx: 0%; DT40 TDP1 CPT: 16%

Results for O=C(N/N=C/c1cccc(F)c1)c1cc(-c2ccco2)nc2ccccc12 ?
IL-1B inflam inh: 29; TDP1 cell noCPT: 10µM*; HT1080NT lethal: inconclusive; HT1080 IDH1KD tx: 16µM*; DT40 TDP1 CPT: 15µM*

How did CCOc1ccc(NC(=O)Cc2ccc(NC(=O)N3CCCCc4ccccc43)cc2)cc1 do in these assays?
TDP1 cell noCPT: 5.2µM*; DT40 TDP1 CPT: 5.2µM*

What do the screens show for `Cc1ccc(CNC(=O)c2c(Nc3c(C)cccc3C)sc(C(=O)c3ccccc3)c2N)cc1`?
TDP1 cell noCPT: 15µM*; DT40 TDP1 CPT: 8.2µM*

What do the screens show for `CCOC(=O)[C@]12CCCC=C1N(Cc1ccc(Cl)cc1Cl)C(=O)[C@H](CC(=O)NCCCN1CCCC1=O)C2`?
IL-1B inflam inh: -17; TDP1 cell noCPT: inconclusive; HT1080NT lethal: 2%; HT1080 IDH1KD tx: 10%; DT40 TDP1 CPT: inconclusive

What do the screens show for `COc1cccc(C(=O)NC2CCN(C(=O)N3c4ccccc4Sc4ccccc43)CC2)c1`?
IL-1B inflam inh: -57*; TDP1 cell noCPT: inconclusive; HT1080NT lethal: inconclusive; HT1080 IDH1KD tx: inconclusive; DT40 TDP1 CPT: inconclusive

Results for CC(C)c1ccc(NC(=O)[C@H]2O[C@@H]3OC(C)(C)O[C@@H]3[C@H]3OC(C)(C)O[C@H]32)cc1 ?
TDP1 cell noCPT: 21µM*; DT40 TDP1 CPT: 5.2µM*

Results for COc1ccc(C(=O)NCC(=O)OCc2ccccc2F)cc1 ?
IL-1B inflam inh: 6; TDP1 cell noCPT: -7%; HT1080NT lethal: 12%; HT1080 IDH1KD tx: 26%; DT40 TDP1 CPT: -2%

Results for O=C1c2cccnc2C(=O)N1c1cccc([N+](=O)[O-])c1 ?
IL-1B inflam inh: 1; TDP1 cell noCPT: -12%; HT1080NT lethal: 8%; HT1080 IDH1KD tx: 16%; DT40 TDP1 CPT: 1%

What do the screens show for `CCn1nc(C)c2c(-c3ccccc3)cc(=O)n(C(C)C(=O)NCc3ccc(C)cc3)c21` (stereo not given)?
TDP1 cell noCPT: inconclusive; DT40 TDP1 CPT: 18µM*

How did COc1ccc(CN2CCCN(S(=O)(=O)c3ccc(Br)cc3)CC2)cc1 do in these assays?
IL-1B inflam inh: -71*; TDP1 cell noCPT: 18µM*; HT1080NT lethal: -12%; HT1080 IDH1KD tx: -11%; DT40 TDP1 CPT: inconclusive

What do the screens show for `O=C(Nc1ccc(O)cc1)c1ccc(C(=O)c2ccccc2)o1`?
IL-1B inflam inh: -17; TDP1 cell noCPT: 20µM*; HT1080NT lethal: -2%; HT1080 IDH1KD tx: -1%; DT40 TDP1 CPT: 25µM*

What do the screens show for `N#C/C(=C/c1ccc(Br)s1)C(=O)NCCc1c[nH]c2ccccc12`?
IL-1B inflam inh: inconclusive; TDP1 cell noCPT: 21µM*; HT1080NT lethal: inconclusive; HT1080 IDH1KD tx: -12%; DT40 TDP1 CPT: 23µM*

What do the screens show for `O=C(CSc1ccc2ccccc2c1)N1CCN(c2ccc(O)cc2)CC1`?
IL-1B inflam inh: 25; TDP1 cell noCPT: 12µM*; HT1080NT lethal: -16%; HT1080 IDH1KD tx: inconclusive; DT40 TDP1 CPT: 13µM*

Results for COc1ccc(C)cc1Nc1n[n+](-c2ccccc2)c(-c2ccc(SC)cc2)s1 ?
IL-1B inflam inh: 8; TDP1 cell noCPT: 15µM*; HT1080NT lethal: inconclusive; HT1080 IDH1KD tx: 18µM*; DT40 TDP1 CPT: 18µM*

Results for CC(C)c1ccc(CN2CCC2(C)C(=O)Nc2cccc(Oc3ccccc3)c2)cc1 (stereo not given) ?
IL-1B inflam inh: 29; TDP1 cell noCPT: 18µM*; HT1080NT lethal: inconclusive; HT1080 IDH1KD tx: 0%; DT40 TDP1 CPT: inconclusive

Results for COC(=O)c1ccc2nc(C)cc(Nc3ccccc3C)c2c1 ?
IL-1B inflam inh: 16; TDP1 cell noCPT: inconclusive; HT1080NT lethal: -16%; HT1080 IDH1KD tx: -5%; DT40 TDP1 CPT: inconclusive

Results for CC(C)C[C@H](NC(=O)c1nc[nH]c1C(=O)N1CCNCC1)C(=O)OC(C)(C)C ?
IL-1B inflam inh: -19; TDP1 cell noCPT: 7%; HT1080NT lethal: -3%; HT1080 IDH1KD tx: -6%; DT40 TDP1 CPT: -17%

What do the screens show for `CC1CCN(CCOc2ccc(C(=O)c3ccccc3)cc2)CC1`?
IL-1B inflam inh: -5; TDP1 cell noCPT: inconclusive; HT1080NT lethal: -10%; HT1080 IDH1KD tx: -11%; DT40 TDP1 CPT: 16µM*

Results for Cc1ccc2nc(N(Cc3cccnc3)C(=O)COc3ccccc3)sc2c1 ?
TDP1 cell noCPT: -8%; DT40 TDP1 CPT: inconclusive

What do the screens show for `O=C1c2ccccc2C(=O)N1CCCCN(C(=O)c1ccc(Cl)s1)c1ccc(Cl)cc1`?
IL-1B inflam inh: -22; TDP1 cell noCPT: 21µM*; HT1080NT lethal: 16%; HT1080 IDH1KD tx: 19%; DT40 TDP1 CPT: inconclusive

What do the screens show for `O=c1c([N+](=O)[O-])c(N2CCCC2)c2ccccc2n1-c1ccccc1`?
IL-1B inflam inh: -19; TDP1 cell noCPT: -24%; HT1080NT lethal: -20%; HT1080 IDH1KD tx: -14%; DT40 TDP1 CPT: -5%

Results for CCCCCCCNC(=O)C1(CC2CC(c3ccc(Cl)cc3)=NO2)CCN(C(=O)Cc2ccc(F)cc2)CC1 (stereo not given) ?
IL-1B inflam inh: -24; TDP1 cell noCPT: inconclusive; HT1080NT lethal: 0%; HT1080 IDH1KD tx: 0%; DT40 TDP1 CPT: inconclusive

Screening results deposited in PubChem BioAssay by National Center for Advancing Translational Sciences (NCATS).
